Assay results: PMC7862700, “An all-to-all approach to the identification of sequence-specific readers for epigenetic DNA modifications on cytosine”

How the values were obtained:
Experiment in all cases: DAPPL (digital affinity profiling via proximity ligation, sequencing); 10 mM Tris-HCl pH 7.5, 50 mM NaCl, 1 mM DTT, 4% glycerol, room temperature, 30 min; GST-TFs on glutathione beads, 16-mer random dsDNA library, 0.1% formaldehyde crosslink after washing; high values mean tight binding
[1] = target: T1, FLI1 (Homo sapiens, UniProt Q01543 1-452); conditions: protein: recombinant; tags: N-terminal GST; dsDNA, one strand shown
T1 sequence: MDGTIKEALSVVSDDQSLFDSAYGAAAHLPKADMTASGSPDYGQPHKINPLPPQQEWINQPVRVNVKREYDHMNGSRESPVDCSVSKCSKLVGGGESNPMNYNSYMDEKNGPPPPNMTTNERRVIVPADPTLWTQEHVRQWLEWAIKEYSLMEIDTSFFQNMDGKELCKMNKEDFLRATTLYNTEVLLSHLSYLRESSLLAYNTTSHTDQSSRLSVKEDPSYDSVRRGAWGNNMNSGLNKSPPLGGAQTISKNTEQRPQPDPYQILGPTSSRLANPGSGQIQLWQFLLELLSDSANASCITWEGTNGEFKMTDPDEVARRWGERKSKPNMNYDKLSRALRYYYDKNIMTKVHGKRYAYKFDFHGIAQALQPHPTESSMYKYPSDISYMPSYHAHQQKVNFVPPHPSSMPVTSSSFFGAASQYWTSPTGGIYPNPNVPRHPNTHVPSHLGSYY
In short: (§1)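 The binding signal reported is, for every hexamer, its read frequency for a factor over its read frequency for the tag-only sample. Reads came from pools of yeast-expressed, GST-fused human transcription factors on glutathione beads, barcoded with DNA and mixed with that sample, which were incubated with 200 nmole of a random double-stranded 16-mer DNA library in Tris/NaCl/DTT/glycerol buffer at room temperature for 30 min. After washing, the pools were crosslinked with 0.1% formaldehyde, proximity-ligated with BsaI/T4 ligase for 1 h at 37 °C, PCR-amplified and sequenced on an Illumina NextSeq500.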

[2] = target: T2, ELK1 (Homo sapiens, UniProt P19419 1-428); conditions: protein: recombinant; tags: N-terminal GST; dsDNA, one strand shown
T2 sequence: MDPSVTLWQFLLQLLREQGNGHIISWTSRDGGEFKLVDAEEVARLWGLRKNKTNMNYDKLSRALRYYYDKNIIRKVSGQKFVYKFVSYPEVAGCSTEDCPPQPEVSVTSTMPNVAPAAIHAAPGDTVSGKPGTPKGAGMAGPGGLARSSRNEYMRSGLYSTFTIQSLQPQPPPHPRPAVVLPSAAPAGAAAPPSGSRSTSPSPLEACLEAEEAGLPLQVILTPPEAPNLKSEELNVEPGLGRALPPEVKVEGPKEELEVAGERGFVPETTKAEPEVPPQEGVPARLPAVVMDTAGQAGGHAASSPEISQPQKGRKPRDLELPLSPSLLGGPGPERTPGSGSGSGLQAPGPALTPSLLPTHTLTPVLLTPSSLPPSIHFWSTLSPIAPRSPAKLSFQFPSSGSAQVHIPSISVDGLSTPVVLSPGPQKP
In short: as §1

[3] = target: T3, GABPA (Homo sapiens, UniProt Q06546 1-454); conditions: protein: recombinant; tags: N-terminal GST; dsDNA, one strand shown
T3 sequence: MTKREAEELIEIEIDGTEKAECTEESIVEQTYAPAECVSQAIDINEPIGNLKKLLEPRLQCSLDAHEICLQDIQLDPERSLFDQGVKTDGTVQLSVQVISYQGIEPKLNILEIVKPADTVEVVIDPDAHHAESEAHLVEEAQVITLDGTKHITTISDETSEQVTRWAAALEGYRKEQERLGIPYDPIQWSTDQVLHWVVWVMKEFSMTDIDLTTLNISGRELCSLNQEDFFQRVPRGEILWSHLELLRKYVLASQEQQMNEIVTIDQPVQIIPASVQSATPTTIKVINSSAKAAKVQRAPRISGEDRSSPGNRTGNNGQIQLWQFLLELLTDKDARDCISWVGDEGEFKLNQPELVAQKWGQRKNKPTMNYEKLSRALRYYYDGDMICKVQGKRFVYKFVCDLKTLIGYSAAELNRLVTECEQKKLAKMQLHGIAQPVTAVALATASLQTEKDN
In short: as §1

[4] = target: T4, ERG (Homo sapiens, UniProt P11308 1-479); conditions: protein: recombinant; tags: N-terminal GST; dsDNA, one strand shown
T4 sequence: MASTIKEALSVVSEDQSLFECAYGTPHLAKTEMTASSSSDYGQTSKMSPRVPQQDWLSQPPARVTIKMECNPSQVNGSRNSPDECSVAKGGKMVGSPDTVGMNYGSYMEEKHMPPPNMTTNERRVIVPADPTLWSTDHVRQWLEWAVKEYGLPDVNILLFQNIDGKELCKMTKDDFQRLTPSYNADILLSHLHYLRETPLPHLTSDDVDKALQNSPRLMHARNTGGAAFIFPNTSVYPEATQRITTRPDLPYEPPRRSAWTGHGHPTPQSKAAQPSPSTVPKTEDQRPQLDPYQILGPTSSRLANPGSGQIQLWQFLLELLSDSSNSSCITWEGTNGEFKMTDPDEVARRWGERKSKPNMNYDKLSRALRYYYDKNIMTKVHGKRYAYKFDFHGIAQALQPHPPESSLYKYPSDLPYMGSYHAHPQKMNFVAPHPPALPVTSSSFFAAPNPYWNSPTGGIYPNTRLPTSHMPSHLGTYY
In short: as §1

[5] = target: ELF1 (Homo sapiens, UniProt P32519 1-619); conditions: protein: recombinant; tags: N-terminal GST; dsDNA, one strand shown
Chain of ELF1 (P32519 whole entry): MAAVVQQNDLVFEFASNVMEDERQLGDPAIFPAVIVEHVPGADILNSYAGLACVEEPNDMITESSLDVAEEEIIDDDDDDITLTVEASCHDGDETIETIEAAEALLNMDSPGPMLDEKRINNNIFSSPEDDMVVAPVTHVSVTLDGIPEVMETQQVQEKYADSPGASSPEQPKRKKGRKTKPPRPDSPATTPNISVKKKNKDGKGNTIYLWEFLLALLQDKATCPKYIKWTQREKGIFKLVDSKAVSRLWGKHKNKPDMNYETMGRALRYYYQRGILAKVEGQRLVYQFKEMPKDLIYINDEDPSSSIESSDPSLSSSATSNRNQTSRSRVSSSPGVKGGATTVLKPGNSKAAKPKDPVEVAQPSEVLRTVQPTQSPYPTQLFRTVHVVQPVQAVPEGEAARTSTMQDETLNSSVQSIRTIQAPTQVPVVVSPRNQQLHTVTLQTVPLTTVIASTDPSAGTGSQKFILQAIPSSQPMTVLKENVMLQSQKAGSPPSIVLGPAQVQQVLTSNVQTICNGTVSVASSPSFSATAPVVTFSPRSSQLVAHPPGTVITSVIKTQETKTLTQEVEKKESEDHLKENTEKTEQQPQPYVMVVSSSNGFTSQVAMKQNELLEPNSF
In short: as §1

[6] = target: T5, EHF (Homo sapiens, UniProt Q9NZC4 1-300); conditions: protein: recombinant; tags: N-terminal GST; dsDNA, one strand shown
T5 sequence: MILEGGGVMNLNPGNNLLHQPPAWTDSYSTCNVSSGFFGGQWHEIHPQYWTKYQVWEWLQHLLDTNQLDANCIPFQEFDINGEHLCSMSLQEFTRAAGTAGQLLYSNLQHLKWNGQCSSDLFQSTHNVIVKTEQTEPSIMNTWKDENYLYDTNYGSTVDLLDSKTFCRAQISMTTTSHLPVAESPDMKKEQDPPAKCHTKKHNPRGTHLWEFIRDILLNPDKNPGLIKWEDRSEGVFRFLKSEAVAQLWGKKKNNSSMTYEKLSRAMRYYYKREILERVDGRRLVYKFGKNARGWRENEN
In short: as §1

[7] = target: SPI1 (Homo sapiens, UniProt P17947 1-270); conditions: protein: recombinant; tags: N-terminal GST; dsDNA, one strand shown
In short: as §1

[8] = target: SPIB (Homo sapiens, UniProt Q01892 1-262); conditions: protein: recombinant; tags: N-terminal GST; dsDNA, one strand shown
Chain of SPIB (Q01892 whole entry): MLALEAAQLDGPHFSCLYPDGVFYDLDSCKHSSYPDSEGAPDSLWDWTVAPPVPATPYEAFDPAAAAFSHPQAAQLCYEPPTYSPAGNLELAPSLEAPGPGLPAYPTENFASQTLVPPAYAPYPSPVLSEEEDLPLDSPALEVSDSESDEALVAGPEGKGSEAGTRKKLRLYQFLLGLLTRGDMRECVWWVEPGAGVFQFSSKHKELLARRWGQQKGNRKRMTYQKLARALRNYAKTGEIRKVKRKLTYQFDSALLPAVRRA
In short: as §1

[9] = target: T6, ELK3 (Homo sapiens, UniProt P41970 1-407); conditions: protein: recombinant; tags: N-terminal GST; dsDNA, one strand shown
T6 sequence: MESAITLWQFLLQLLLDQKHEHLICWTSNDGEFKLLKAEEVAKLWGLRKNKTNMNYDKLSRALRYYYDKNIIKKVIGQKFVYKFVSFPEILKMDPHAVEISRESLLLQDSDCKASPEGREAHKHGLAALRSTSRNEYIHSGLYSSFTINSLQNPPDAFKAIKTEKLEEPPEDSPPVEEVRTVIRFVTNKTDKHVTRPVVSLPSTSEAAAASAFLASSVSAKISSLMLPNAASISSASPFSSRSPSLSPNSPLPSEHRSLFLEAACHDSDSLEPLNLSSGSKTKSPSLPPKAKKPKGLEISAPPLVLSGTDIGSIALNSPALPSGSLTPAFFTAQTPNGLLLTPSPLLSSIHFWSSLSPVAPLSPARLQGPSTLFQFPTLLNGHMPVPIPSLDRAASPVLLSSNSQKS
In short: as §1

[10] = target: T7, FEV (Homo sapiens, UniProt Q99581 1-238); conditions: protein: recombinant; tags: N-terminal GST; dsDNA, one strand shown
T7 sequence: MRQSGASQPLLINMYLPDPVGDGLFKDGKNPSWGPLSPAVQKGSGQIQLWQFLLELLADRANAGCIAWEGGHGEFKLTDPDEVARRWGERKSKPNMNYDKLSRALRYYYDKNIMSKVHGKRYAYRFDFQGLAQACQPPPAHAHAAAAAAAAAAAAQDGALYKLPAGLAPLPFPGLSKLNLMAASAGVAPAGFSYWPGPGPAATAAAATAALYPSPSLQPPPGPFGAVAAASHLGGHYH
In short: as §1

[11] = target: ETV5 (Homo sapiens, UniProt P41161 1-510); conditions: protein: recombinant; tags: N-terminal GST; dsDNA, one strand shown
Chain of ETV5 (P41161 whole entry): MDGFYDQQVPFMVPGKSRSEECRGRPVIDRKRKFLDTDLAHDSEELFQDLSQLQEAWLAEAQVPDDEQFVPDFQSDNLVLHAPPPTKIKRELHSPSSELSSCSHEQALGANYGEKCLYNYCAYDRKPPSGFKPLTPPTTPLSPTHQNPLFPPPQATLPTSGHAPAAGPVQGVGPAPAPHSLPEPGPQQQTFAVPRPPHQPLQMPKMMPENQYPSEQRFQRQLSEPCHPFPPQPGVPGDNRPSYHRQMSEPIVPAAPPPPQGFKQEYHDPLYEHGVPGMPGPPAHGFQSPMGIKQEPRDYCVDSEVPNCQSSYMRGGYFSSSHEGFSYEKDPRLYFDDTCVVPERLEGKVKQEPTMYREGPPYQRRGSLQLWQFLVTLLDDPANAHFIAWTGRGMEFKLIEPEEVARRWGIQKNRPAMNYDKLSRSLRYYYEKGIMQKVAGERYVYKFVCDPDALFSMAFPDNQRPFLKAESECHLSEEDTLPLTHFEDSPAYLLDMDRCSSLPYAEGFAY
In short: as §1

[12] = target: HSF1 (Homo sapiens, UniProt Q00613 1-529); conditions: protein: recombinant; tags: N-terminal GST; chain copies: 3; dsDNA, one strand shown
Chain of HSF1 (Q00613 whole entry): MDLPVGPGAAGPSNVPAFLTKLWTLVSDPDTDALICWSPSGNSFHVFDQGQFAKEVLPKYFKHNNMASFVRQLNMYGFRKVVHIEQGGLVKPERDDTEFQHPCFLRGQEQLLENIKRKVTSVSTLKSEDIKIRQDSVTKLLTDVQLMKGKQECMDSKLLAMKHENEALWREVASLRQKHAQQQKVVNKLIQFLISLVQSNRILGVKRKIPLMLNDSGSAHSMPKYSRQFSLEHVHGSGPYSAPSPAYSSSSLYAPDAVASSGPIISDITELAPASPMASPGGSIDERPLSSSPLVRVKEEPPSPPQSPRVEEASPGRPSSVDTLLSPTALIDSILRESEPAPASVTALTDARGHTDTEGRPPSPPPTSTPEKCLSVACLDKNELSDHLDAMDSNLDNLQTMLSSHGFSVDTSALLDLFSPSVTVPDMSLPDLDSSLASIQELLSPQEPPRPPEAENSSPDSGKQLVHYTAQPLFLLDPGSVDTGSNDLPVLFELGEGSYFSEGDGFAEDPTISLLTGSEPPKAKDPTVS
In short: as §1

[13] = target: T8, SPIC (Homo sapiens, UniProt Q8N5J4 1-248); conditions: protein: recombinant; tags: N-terminal GST; dsDNA, one strand shown
T8 sequence: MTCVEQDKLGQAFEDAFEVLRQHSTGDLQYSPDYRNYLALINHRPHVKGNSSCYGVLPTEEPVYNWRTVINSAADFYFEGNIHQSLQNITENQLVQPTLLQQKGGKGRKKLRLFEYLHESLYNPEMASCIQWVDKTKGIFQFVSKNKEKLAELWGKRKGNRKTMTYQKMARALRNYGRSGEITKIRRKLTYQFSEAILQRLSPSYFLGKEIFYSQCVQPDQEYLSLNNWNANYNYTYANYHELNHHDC
In short: as §1

[14] = target: ELF4 (Homo sapiens, UniProt Q99607 1-663); conditions: protein: recombinant; tags: N-terminal GST; dsDNA, one strand shown
Chain of ELF4 (Q99607 whole entry): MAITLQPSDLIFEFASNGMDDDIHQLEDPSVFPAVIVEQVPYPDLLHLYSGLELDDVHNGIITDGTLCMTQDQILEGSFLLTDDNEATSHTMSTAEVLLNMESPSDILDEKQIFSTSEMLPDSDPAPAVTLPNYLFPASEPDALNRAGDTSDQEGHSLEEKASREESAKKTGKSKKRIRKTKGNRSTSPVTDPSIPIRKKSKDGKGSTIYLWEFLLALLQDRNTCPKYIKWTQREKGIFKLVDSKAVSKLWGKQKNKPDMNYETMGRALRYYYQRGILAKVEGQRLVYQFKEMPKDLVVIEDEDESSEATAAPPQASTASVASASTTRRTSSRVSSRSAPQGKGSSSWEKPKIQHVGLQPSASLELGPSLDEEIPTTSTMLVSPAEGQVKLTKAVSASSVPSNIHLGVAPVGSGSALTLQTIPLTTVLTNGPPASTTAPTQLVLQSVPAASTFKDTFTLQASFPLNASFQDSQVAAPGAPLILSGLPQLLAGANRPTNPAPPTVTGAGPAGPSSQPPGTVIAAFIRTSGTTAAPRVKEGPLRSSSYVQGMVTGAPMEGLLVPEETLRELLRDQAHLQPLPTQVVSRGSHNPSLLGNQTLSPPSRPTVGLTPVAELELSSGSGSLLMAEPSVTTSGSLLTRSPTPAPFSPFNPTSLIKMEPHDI
In short: as §1

[15] = target: T9, ELK4 (Homo sapiens, UniProt P28324-2 1-405); conditions: protein: recombinant; tags: N-terminal GST; dsDNA, one strand shown
T9 sequence: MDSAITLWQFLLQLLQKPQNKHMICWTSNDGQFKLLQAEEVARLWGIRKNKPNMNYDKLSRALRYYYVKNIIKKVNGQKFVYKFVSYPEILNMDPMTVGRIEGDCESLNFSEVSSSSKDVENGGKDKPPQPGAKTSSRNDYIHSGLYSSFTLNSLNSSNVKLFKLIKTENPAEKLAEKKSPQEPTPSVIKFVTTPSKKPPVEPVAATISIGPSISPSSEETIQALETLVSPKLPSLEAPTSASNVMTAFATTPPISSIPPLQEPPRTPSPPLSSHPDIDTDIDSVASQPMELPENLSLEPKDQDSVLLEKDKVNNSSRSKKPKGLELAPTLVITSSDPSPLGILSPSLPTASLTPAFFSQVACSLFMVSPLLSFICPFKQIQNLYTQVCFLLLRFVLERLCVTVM
In short: as §1

[16] = target: T10, ETV2 (Homo sapiens, UniProt O00321 1-342); conditions: protein: recombinant; tags: N-terminal GST; dsDNA, one strand shown
T10 sequence: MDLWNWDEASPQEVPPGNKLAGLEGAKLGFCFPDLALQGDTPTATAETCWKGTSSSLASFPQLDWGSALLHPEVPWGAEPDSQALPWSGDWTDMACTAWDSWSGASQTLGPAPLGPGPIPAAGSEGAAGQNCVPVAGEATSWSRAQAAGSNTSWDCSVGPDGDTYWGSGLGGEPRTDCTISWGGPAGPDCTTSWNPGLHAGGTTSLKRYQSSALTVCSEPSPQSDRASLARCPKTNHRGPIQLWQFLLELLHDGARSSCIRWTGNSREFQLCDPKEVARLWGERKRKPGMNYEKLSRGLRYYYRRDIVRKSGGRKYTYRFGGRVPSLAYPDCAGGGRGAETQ
In short: as §1

[17] = target: T11, ELF3 (Homo sapiens, UniProt P78545 1-371); conditions: protein: recombinant; tags: N-terminal GST; dsDNA, one strand shown
T11 sequence: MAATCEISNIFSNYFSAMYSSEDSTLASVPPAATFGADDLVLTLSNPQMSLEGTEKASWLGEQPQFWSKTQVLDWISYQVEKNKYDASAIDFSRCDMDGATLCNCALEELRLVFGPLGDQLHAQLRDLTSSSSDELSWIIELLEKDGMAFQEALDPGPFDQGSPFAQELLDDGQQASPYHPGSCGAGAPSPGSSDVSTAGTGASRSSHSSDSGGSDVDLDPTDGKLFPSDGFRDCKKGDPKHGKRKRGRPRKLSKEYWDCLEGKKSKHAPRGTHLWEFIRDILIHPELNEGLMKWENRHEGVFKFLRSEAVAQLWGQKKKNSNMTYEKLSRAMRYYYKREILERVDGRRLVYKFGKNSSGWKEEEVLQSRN
In short: as §1

[18] = target: CRX (Homo sapiens, UniProt O43186 1-299); conditions: protein: recombinant; tags: N-terminal GST; dsDNA, one strand shown
Chain of CRX (O43186 whole entry): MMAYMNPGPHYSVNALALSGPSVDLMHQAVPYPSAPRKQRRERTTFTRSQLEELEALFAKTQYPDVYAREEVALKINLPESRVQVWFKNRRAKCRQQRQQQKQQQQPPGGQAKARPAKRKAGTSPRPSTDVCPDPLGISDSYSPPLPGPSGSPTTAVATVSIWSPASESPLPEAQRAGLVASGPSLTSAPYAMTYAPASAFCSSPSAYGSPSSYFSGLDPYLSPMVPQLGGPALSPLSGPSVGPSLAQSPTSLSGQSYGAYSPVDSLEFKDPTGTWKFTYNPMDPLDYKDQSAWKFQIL
In short: as §1

[19] = target: ETV1 (Homo sapiens, UniProt P50549 1-477); conditions: protein: recombinant; tags: N-terminal GST; dsDNA, one strand shown
Chain of ETV1 (P50549 whole entry): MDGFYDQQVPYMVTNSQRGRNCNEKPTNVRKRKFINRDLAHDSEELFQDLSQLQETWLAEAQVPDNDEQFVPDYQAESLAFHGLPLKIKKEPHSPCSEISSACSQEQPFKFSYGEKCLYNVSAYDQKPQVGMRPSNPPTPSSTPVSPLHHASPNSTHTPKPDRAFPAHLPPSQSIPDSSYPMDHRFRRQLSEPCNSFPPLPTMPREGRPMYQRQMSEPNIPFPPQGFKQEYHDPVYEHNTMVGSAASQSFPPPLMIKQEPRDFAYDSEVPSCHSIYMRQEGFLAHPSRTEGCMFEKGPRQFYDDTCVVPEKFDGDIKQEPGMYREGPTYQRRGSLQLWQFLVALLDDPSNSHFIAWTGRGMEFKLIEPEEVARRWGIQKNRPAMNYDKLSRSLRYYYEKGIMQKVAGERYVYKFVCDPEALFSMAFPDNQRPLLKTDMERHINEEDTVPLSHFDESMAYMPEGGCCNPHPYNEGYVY
In short: as §1

In the case of AATCAA, the binding signal [1] is reported as 1.1 fold enrichment (6-mer frequency, TF over GST control), the binding signal [2] is reported as 1.18 fold enrichment (6-mer frequency, TF over GST control) and the binding signal [3] is reported as 1.15 fold enrichment (6-mer frequency, TF over GST control). For the same sequence, the binding signal [4] was 1.21 fold enrichment (6-mer frequency, TF over GST control), the binding signal [5] was 1.17 fold enrichment (6-mer frequency, TF over GST control) and the binding signal [6] was 1.12 fold enrichment (6-mer frequency, TF over GST control). The binding signal [7] was 1.15 fold enrichment (6-mer frequency, TF over GST control), the binding signal [8] was 1.14 fold enrichment (6-mer frequency, TF over GST control) and the binding signal [9] was 1.14 fold enrichment (6-mer frequency, TF over GST control). For the same sequence, the binding signal [10] was 1.19 fold enrichment (6-mer frequency, TF over GST control), the binding signal [11] was 1.14 fold enrichment (6-mer frequency, TF over GST control) and the binding signal [12] was 1.13 fold enrichment (6-mer frequency, TF over GST control). For the same sequence, the binding signal [13] was 1.11 fold enrichment (6-mer frequency, TF over GST control), the binding signal [14] was 1.21 fold enrichment (6-mer frequency, TF over GST control) and the binding signal [15] was 1.18 fold enrichment (6-mer frequency, TF over GST control). The binding signal [16] was 1.48 fold enrichment (6-mer frequency, TF over GST control), the binding signal [17] was 1.24 fold enrichment (6-mer frequency, TF over GST control) and the binding signal [18] was 1.32 fold enrichment (6-mer frequency, TF over GST control). The binding signal [19] was 1.19 fold enrichment (6-mer frequency, TF over GST control).
